Here are results for five compounds from PubChem BioAssay.

Structures are written as SMILES. Active and inactive are the calls of the source. Unless noted, the rule behind the calls is not given here.

Experiment [1] is described as follows: anti-His antibody binders, primary screen, artefact control for SMM control protein annotation, biochemical, small-molecule microarray, 635 nm fluorescence (AID 1128).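 Note: score merges feature fluorescence with signal-to-noise for each printed compound spot.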 The following applies: anti-His Alexa647 antibody binding, higher = more signal.
For experiment [2], the system named is Human papillomavirus type 1a E7 protein (residues 1-88). Put plainly: HPV1a E7 small-molecule binders, primary screen, biochemical, small-molecule microarray, residues 1-88, 635 nm (AID 1129). The following applies: small-molecule microarray binding, fluorescence 635 nm; higher = more signal.
For experiment [3], the target named is Focal adhesion kinase 1 (Homo sapiens) (UniProt Q05397). The experiment is described as follows: small-molecule microarray binders of FAK, primary screen, biochemical, 635/667 nm fluorescence, BSA, DTT (AID 1130).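 Note: composite of spot emission at 667 nm and signal to noise over triplicate slides.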 The note with it: PTK2 binding, 635 nm fluorescence, higher = more signal.
For experiment [4], the system named is Fibrinogen (Alexa647-labelled). Put plainly: fibrinogen binders on compound microarrays, profiling panel, artefact control for SMM control-protein annotation, biochemical, small-molecule microarray, 635/667 nm fluorescence (AID 1131).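 Note: z-score merges 667 nm fluorescence with per-spot signal-to-noise over triplicate slides.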 The note with it: fibrinogen-A647 binding fluorescence, higher = more signal.
The target in experiment [5] is Follistatin (Homo sapiens) (UniProt P19883). Put plainly: follistatin binders on small-molecule microarrays, primary screen, biochemical, small-molecule microarray, 635/667 nm fluorescence (AID 1132). The following applies: FST binding, 635 nm fluorescence, higher = more signal.
Experiment [6] addresses Fibroblast growth factor 2 (Homo sapiens) (UniProt P09038). Put plainly: FGF2 binders on small-molecule microarrays, primary screen, biochemical, small-molecule microarray, 635/667 nm fluorescence (AID 1133). The following applies: small-molecule microarray binding, FGF2, fluorescence 635/667; higher = more signal.
Experiment [7] can be described thus: mitochondrial membrane potential change in A549 cells, profiling panel, cell-based, JC-1 fluorescence, basal, 24 h, 100 nL (AID 1138).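 Note: A549 lung adenocarcinoma cells under basal conditions with no added stimulus; test concentration not given here.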 The note with it: higher = more signal.
Experiment [8] relates to Lefty1. Put plainly: Lefty1 binders on small-molecule microarrays, primary screen, biochemical, small-molecule microarray, 635/667 nm fluorescence (AID 1139). The note with it: small-molecule microarray binding, fluorescence 635/667; higher = more signal.
In experiment [9] the test system is wheat germ agglutinin (Triticum aestivum), Alexa647-labelled. Put plainly: wheat germ agglutinin binders on compound microarrays, profiling panel, artefact control for SMM control-protein annotation, biochemical, small-molecule microarray, 635/667 nm fluorescence (AID 1140).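 Note: score merges 667 nm feature emission with signal to noise over triplicate slides.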 The note with it: WGA-A647 binding, 635 nm fluorescence, higher = more signal.
In experiment [10] the target is Luciferin 4-monooxygenase (Photinus pyralis) (UniProt P08659). The experiment is described as follows: firefly luciferase enzyme inhibitors, primary screen, biochemical, luminescence, purified enzyme, 2006 set (AID 1141).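 Note: cell-free assay with purified firefly luciferase at 100 ng per well in PBS; test concentration not given here.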 The following applies: SteadyGlo luminescence, 30 min, higher = more signal, called active from +8 up or from −8 down.
Experiment [11] has as its system Wnt5a (protein binding on small-molecule microarray). The experiment is described as follows: Wnt5a binders on small-molecule microarray, primary screen, biophysical, 635/667 nm fluorescence (AID 1142).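 Note: fluorescence read at 667 nm with signal to noise per printed feature.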 The note with it: 635 nm fluorescence, higher = more signal.
Experiment [12] is described as follows: cell viability in Huh7 cells, primary screen, cytotoxicity control for HCV replication inhibitor project, CellTiter-Glo luminescence, basal, 48 h (AID 1143).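 Note: Huh7 hepatoma cells carrying a hepatitis C replication reporter with no stimulus; test concentration not given here.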 The note with it: Huh7 HCV replicon, higher = more signal, called active from +8 up or from −8 down. For orientation: Cellular ATP, detected with luciferase, serves as a proxy for viable cell number.
Experiment [13] in a line: P. aeruginosa biofilm formation inhibitors, primary screen, PAO1 strain, BacTiter-Glo luminescence, LB-PBS (AID 1144). The following applies: 12 h, higher = more signal.
Experiment [14] in a line: CREB reporter modulators without forskolin, primary screen, cell-based, PC12, CRE-LacZ reporter, unstimulated (AID 1145). The following applies: no forskolin, luminescence, 4.5 h, higher = more signal, called active from +8 up or from −8 down.
Experiment [15] in a line: CREB reporter modulators under forskolin, primary screen, cell-based, PC12, CRE-LacZ reporter, forskolin-stimulated (AID 1146).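 Note: PC12 cells with 6xCRE LacZ reporter stimulated by forskolin 10 µM; beta-galactosidase reporter signal reflecting CREB driven transcription.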 The note with it: luminescence, 4.5 h, higher = more signal, called active from +8 up or from −8 down.
The target in experiment [16] is Streptavidin (Streptomyces avidinii) (UniProt P22629). The experiment is described as follows: streptavidin binders on small-molecule microarray, primary screen, artefact control for SMM compound annotation, biophysical, 635/667 nm fluorescence (AID 1147).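 Note: signal reflects streptavidin binding to arrayed compounds as a control protein.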 The note with it: streptavidin binding, higher = more signal.
Experiment [17] in a line: small-molecule binders of probe aInhba, primary screen, biochemical, small-molecule microarray, 635/667 nm fluorescence (AID 1148).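 Note: score merges 667nm spot fluorescence with signal-to-noise for antibody binding to printed compounds.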 The note with it: higher = more signal.
Experiment [18] addresses Torsin-1A (Homo sapiens) (UniProt O14656). The experiment is described as follows: torsin A binders from cell lysate, primary screen, small-molecule microarray, wild-type, 635/667 nm (AID 1149). The note with it: COS7 hTOR1A-WT lysate, 635 nm fluorescence, higher = more signal.
Experiment [19] shares this target. The experiment is described as follows: small-molecule binders of mutant TOR1A in lysate, primary screen, cell lysate, small-molecule microarray, COS7 lysate, 635/667 nm fluorescence (AID 1150).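 Note: score pools 667 nm emission and signal to noise measuring lysate protein binding.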 The note with it: COS7 hTOR1A mutant lysate, 635 nm fluorescence, higher = more signal.
Experiment [20] has as its system Sonic hedgehog protein (Shh). Put plainly: small-molecule binders of Shh protein, primary screen, biochemical, small-molecule microarray, 635/667 nm fluorescence (AID 1151).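 Note: Shh protein binding to compounds spotted on small-molecule microarray slides; score combines spot fluorescence intensity with signal-to-noise across triplicate slides.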 The following applies: small-molecule microarray binding, 635 nm fluorescence; higher = more signal.

Streptavidin (Streptomyces avidinii), sequence (P22629 whole entry, looked up): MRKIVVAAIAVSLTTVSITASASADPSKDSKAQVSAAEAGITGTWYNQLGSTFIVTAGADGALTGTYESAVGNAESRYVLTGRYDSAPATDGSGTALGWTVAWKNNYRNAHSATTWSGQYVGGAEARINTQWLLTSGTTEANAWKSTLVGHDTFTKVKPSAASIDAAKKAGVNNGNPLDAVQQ
Focal adhesion kinase 1 (Homo sapiens), sequence (Q05397 whole entry, looked up): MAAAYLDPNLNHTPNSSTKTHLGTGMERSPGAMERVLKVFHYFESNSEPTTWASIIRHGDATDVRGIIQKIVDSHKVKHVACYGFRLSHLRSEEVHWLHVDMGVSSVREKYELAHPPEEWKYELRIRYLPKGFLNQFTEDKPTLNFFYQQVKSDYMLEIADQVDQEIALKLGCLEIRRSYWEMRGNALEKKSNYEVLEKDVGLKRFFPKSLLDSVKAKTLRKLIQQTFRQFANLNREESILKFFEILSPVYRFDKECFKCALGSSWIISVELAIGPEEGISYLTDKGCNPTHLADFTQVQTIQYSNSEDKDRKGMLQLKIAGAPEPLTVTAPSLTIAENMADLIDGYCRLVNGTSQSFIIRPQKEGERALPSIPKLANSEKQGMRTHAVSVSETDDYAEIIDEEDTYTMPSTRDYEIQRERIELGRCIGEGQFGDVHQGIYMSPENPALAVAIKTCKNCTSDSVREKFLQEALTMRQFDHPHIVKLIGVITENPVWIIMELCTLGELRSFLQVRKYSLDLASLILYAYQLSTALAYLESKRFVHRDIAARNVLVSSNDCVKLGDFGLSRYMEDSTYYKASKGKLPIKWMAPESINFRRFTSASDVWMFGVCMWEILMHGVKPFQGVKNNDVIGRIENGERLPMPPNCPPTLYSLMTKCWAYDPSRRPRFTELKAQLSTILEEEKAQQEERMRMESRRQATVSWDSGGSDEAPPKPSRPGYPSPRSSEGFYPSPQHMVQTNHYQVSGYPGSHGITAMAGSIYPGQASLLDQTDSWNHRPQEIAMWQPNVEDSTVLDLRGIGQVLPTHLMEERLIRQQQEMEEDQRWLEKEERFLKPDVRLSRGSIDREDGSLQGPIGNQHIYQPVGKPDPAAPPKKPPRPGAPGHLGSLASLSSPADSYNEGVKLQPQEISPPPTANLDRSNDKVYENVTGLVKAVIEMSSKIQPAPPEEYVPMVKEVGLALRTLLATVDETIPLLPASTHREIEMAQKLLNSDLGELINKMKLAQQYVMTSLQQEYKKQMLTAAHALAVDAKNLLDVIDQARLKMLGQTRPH
Torsin-1A (Homo sapiens), sequence (O14656 whole entry, looked up): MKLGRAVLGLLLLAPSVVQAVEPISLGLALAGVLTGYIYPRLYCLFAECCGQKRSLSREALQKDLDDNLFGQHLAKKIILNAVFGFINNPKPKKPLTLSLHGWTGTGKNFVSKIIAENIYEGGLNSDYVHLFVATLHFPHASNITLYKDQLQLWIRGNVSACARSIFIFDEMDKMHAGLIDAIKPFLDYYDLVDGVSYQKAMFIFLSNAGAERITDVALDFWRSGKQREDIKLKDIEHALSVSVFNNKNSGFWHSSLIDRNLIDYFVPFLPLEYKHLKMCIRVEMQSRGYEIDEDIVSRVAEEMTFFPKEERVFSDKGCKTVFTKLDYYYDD
Fibroblast growth factor 2 (Homo sapiens), sequence (P09038 whole entry, looked up): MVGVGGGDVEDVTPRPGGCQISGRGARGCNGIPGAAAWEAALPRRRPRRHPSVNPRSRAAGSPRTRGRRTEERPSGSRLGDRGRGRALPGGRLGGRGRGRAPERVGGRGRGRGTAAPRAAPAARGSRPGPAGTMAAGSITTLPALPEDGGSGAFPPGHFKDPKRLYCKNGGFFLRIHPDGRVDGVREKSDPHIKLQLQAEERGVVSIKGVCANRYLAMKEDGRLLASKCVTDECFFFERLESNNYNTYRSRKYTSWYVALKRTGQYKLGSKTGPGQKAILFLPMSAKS
Follistatin (Homo sapiens), sequence (P19883 whole entry, looked up): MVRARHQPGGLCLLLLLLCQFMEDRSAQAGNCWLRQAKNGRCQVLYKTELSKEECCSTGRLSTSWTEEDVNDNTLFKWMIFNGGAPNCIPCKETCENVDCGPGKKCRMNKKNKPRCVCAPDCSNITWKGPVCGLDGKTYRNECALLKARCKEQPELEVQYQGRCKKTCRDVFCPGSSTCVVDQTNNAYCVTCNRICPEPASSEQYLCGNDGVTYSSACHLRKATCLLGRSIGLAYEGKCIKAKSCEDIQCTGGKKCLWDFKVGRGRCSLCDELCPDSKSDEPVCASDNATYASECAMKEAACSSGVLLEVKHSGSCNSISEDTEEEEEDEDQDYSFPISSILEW
Luciferin 4-monooxygenase (Photinus pyralis), sequence (P08659 whole entry, looked up): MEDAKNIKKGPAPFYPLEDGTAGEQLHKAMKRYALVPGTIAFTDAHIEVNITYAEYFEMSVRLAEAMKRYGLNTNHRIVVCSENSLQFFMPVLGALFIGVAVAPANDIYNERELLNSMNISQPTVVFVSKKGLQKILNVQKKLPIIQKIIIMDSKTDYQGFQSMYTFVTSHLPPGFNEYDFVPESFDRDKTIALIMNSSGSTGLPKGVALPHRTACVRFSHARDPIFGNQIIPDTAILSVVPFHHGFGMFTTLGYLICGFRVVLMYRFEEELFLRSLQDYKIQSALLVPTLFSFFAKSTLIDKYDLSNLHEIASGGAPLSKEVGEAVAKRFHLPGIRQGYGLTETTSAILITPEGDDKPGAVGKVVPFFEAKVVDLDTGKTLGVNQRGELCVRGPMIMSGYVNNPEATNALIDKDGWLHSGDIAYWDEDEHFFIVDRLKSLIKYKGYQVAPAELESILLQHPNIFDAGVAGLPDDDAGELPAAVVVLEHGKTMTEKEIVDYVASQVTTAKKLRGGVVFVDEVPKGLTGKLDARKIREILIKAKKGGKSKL

Regarding `COc1ccc([Si](C)(C)[C@@H]2[C@@H](CCO)O[C@]3(C(=O)N(Cc4ccccc4)c4ccc(N5C(=O)c6ccccc6Oc6ccccc65)cc43)[C@H]2C)cc1`, the composite z-score in [1] was 0.176; in experiment [2], 0.106; in experiment [3], 0.0875; in experiment [4], -0.0507; in experiment [5] it was 0.0192; in experiment [6], -0.539. The composite z-score in [8] is 0.172; in experiment [9], 0.204; in experiment [11] it was -0.204; in [16] it was -0.059; in experiment [17] it was -0.128; in [18] it was -0.642. Moreover, the results for the composite z-score in experiment [19] and in experiment [20] were -0.32 and 0.459, respectively. Moreover, the z-score in experiment [7] is -0.0766; in experiment [10], 0.762 (inactive); in experiment [12], -5.7 (inactive); in experiment [13] it was -0.332 (inactive); in experiment [14] it was 1.07 (inactive); in [15] it was 1.07 (inactive).

For `CCC[C@@H]1[C@@H](Sc2ccccc2)[C@@H](C(=O)O)[C@H](c2ccc(C)cc2)N1S(=O)(=O)c1ccc(C)cc1`, the composite z-score was determined as 0.832 in experiment [1]; 1.25 in experiment [2]; 0.725 in [3]; 1.05 in [4]; 0.769 in experiment [5]; 0.0754 in [6]. Besides, the composite z-score in [8] was 0.717; in experiment [9] it was 0.774; in [11] it was 0.664; in [16], 1.67; in [17], 0.0921; in experiment [18], 0.26. In addition, the composite z-score came to 0.165 in [19] and 0.641 in experiment [20]. The z-score in [7] was -0.61; in experiment [10], 1.46 (inactive); in experiment [12], -1.72 (inactive); in experiment [13], -1.96 (inactive); in experiment [14], -0.471 (inactive); in experiment [15], -0.722 (inactive).

For `C[C@@H](OCc1ccccc1)C1NC(=O)[C@@]23C(=O)N[C@@H](Cc4ccccc4)C2[C@H](C)[C@@]2(C)O[C@H]2C3/C=C/C/C=C\CNC(=O)[C@H](Cc2ccccc2)NC1=O` (stereo not given in full), the composite z-score in experiment [1] is 0.276; in [2] it was -0.197; in experiment [3] it was -0.422; in [4], 0.569; in experiment [5] it was 0.793; in experiment [6], 0.803. Moreover, the composite z-score in experiment [8] was 0.557; in experiment [9] it was -0.228; in [11], -0.0187; in experiment [16], -0.85; in experiment [17], 0.0131; in experiment [18] it was -0.258. The composite z-score in experiment [19] is 0.293; in experiment [20], 1.07. The z-score is -0.227 in [7]; -3.26 (inactive) in experiment [10]; -3.97 (inactive) in [12]; 0.541 (inactive) in experiment [13]; 5.48 (inactive) in experiment [14]; -0.164 (inactive) in experiment [15].

For `COc1ccc(C#Cc2ccc3c(c2)[C@]2(C(=O)N3)[C@H](c3ccc(OCCO)cc3)N3[C@H](c4ccccc4)[C@H](c4ccccc4)OC(=O)[C@H]3[C@@H]2C(=O)O)cc1`, the composite z-score was determined as 0.406 in experiment [1]; 1.22 in experiment [2]; 0.583 in [3]; 0.771 in experiment [4]; 1.15 in [5]; 0.485 in experiment [6]. The composite z-score was 1.63 in [8]; 0.416 in experiment [9]; 0.57 in [11]; -0.105 in experiment [16]; 0.927 in experiment [17]; 0.546 in experiment [18]. The composite z-score was 1.2 in experiment [19] and 1.89 in experiment [20]. The z-score is -2.54 in experiment [7]; -4.63 (inactive) in experiment [10]; -5.01 (inactive) in experiment [12]; -2.48 (inactive) in [13]; -0.0515 (inactive) in experiment [14]; 3.52 (inactive) in [15].

Consider `[N-]=[N+]=NCc1ccccc1C[C@]1(C(=O)N2CCOCC2)N=C(c2ccc(OCCCO)cc2)O[C@H]1c1ccccc1CN=[N+]=[N-]`, for which the composite z-score in experiment [1] amounted to 2.97; in [2], 1.25; in experiment [3], 0.681; in experiment [4], 0.963; in experiment [5], 1.3; in experiment [6] it was 1.92. For the same compound, the composite z-score was -0.232 in [8]; 1 in experiment [9]; 1.42 in [11]; 1.24 in experiment [16]; 1.28 in experiment [17]; 0.3 in [18]. The composite z-score in experiment [19] is 0.863; in experiment [20], -0.0561. In addition, the z-score is 1.68 in experiment [7]; -1.25 (inactive) in experiment [10]; -3.43 (inactive) in experiment [12]; -0.52 (inactive) in experiment [13]; 0.778 (inactive) in [14]; -1.32 (inactive) in [15].
